Screens deposited in PubChem BioAssay by National Center for Advancing Translational Sciences (NCATS).
ERK AVP block – blocks ERK signaling stimulated by vasopressin; 72,000 tested, 0.99% active; Potency, µM (highest dose often 57.5 µM), actives largely listed as inhibitors; HEK293-V1b, vasopressin-stimulated pERK AlphaScreen; note: nearly all actives have a fitted effect of over 55% in size
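V1b-HEK293 cells; cpd 30 min 37C; 25 nM vasopressin 5 min; lyse 10 min; AlphaScreen beads 5 hr RT. Normalized to DMSO basal and 25 nM vasopressin; AC50 by Hill fit.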
PK Bst – alters activity of Bacillus stearothermophilus pyruvate kinase; purified pyruvate kinase, luminescence ATP production; ribose 5-phosphate activator present at AC10; Potency, µM; 51,000 tested, 1.2% active; AID 361; in the data active = potency below about 11 µM; inconclusive = mostly about 12 µM to 25 µM;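 the screen sought inhibitors and activators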
Luciferase inh – firefly luciferase inhibition | Potency, µM (doses to about 57.1 µM), actives largely listed as inhibitors | AID 411 | purified firefly luciferase, luminescence, 8 min | P08659 | 72,000 tested, 2.2% active; note: nearly all actives have a fitted effect of over 40% in size
Target sequence (P08659 whole entry, looked up): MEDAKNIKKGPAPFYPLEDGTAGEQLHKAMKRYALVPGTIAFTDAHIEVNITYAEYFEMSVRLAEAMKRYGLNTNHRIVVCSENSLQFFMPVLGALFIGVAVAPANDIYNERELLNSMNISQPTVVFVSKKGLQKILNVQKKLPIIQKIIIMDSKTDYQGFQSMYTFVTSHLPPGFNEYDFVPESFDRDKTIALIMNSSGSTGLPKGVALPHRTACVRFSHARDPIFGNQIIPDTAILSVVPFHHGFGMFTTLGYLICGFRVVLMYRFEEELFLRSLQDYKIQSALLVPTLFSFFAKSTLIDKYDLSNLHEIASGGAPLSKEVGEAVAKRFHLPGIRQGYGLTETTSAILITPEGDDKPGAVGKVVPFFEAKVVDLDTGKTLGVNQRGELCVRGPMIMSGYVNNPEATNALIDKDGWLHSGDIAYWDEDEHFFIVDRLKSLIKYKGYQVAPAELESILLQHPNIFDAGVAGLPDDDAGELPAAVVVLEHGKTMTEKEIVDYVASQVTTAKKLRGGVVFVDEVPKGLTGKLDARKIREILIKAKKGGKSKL
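Compounds were tested as concentration series (qHTS) against purified P. pyralis luciferase with luciferin and 10 uM ATP in 50 mM imidazole pH 7.2, 50 mM KCl, 7 mM MgCl2, 0.01% Tween 20, 0.05% BSA. Luminescence was read after 8 min at ambient temperature.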
Hsp90 Hop PPI – changes Hsp90-Hop TPR2A binding signal, up or down; AlphaScreen TPR2A-His6 binding biotin-Hsp90 C-terminal peptide; Potency, µM (series often up to 57 µM); 71,000 tested, 0.44% active; active = well fitted curve in either direction with a large enough effect; inconclusive = small, poorly fitted or top-dose-only effect, or another doubt
15-hLO inh – blocks human 15-lipoxygenase activity; P16050; purified 15hLO-1, xylenol orange hydroperoxide absorbance; Potency, µM (titrated, usually from 57.1 µM), most hits filed as inhibitors; 74,000 tested, 1.4% active; note: nearly all actives have a fitted effect of over 55% in size
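Compounds were preincubated 15 min at room temperature with 40 nM purified human enzyme (25 mM Hepes pH 7.5, 0.01% Triton X-100); 50 uM arachidonic acid reacted 6 min. Fe-xylenol orange detection, 30 min, absorbance ratio 573/405 nm.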
Tau filament bind – binds recombinant human tau filaments. recombinant tau filaments, thioflavin S fluorescence, 15 h; filaments grown with octadecylsulfate alongside compound. Potency, µM (titrated, usually from 57.1 µM). 71,000 tested, 2% active;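 note: actives lower thioflavin S fluorescence by blocking filaments or displacing dye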
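His-tagged recombinant human tau (exons 2, 3, 10; 1 uM final) fibrillized with 30 uM sodium octadecylsulfate, 15 h at 37 C, in pH 7.4 HEPES buffer with 10 uM thioflavine S and 5 mM DTT. Reduced ThS fluorescence (450/510 nm) marks activity.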
Hits are given with their value; – = inactive; ? = inconclusive; · = no result given; [ ] = another dose, or the depositor's remark. This is a sample that favours compounds with a hit; in the whole collection about 6.1% have one here. Unless noted, calls come from the whole dose curve; as a rule, active = well fitted curve in the direction sought with a large enough effect; inconclusive = small, poorly fitted or top-dose-only effect, or another doubt; inactive = no such curve, though single readings can be large; an effect the other way counts as inactive or inconclusive.

SMILES	ERK AVP block	PK Bst	Luciferase inh	Hsp90 Hop PPI	15-hLO inh	Tau filament bind
NC(N)=NC(N)=Nc1ccccc1 (tested in a mixture with another compound)	–[11.5 µM]	·	–[11.4 µM]	–[11 µM]	–[11.4 µM]	–[11.4 µM]
Cc1ccc2[nH]c(=O)c(-c3nc4cc(C)ccn4c3NCc3ccco3)cc2c1	–	–	–	–	–	15.8µM
CCc1cc(C(=O)COc2ccccc2F)c(O)cc1O	?	·	–	–	12.6µM	–
Cc1cc(N)ccc1-n1c(C)ccc1C	–	–	–	–	?	25µM
Nc1ccc(C(=O)O)cc1	–	·	·	–	–	–
O=S(=O)(O)c1ccc(N=Nc2ccc3c(S(=O)(=O)O)cccc3c2O)c2ccccc12	–[11.5 µM]	·	–[11.4 µM]	?	–[11.4 µM]	–[11.4 µM]
CS(=O)(=O)N1CCC2(CCCN(c3ccncc3)C2)CC1	?	·	–[11.4 µM]	–	–	–
O=C1C(Cl)=C(N2CCCCC2)C(=O)N1c1ccccc1Cl	–	·	–	?	?	–
O=C(CC1Nc2ccccc2NC1=O)NCc1cccnc1 (stereo not given)	–	–	–	–	16µM	–
COc1ccc(-c2nc(C#N)c(NCCc3ccccc3)o2)cc1	16µM	·	–	–	–	–
O=C(Nc1ccc2c(c1)OCCO2)c1ccc(NC(=O)C2CCCO2)cc1 (stereo not given)	–	·	13µM	–	–	–
Nc1ncnc2nc(Cl)[nH]c12	–	·	·	·	–	·
CN1[C@@H](c2ccccc2)CC(=NO)C[C@H]1c1ccccc1	–[11.5 µM]	·	–[11.4 µM]	–[11 µM]	–[11.4 µM]	–[11.4 µM]
CNC(=O)C1(C)C=CCN1C(=O)OC (stereo not given)	?	·	·	–	–	–
O=c1cc[nH]c(=S)[nH]1	–	·	·	·	–	·
Nc1ccc(O)cc1	–	·	·	–	?	16µM
Cc1ccc(NC(=O)Nc2ccc(F)cc2)nc1	–	4.71	–	–	–	–
CCC(C)(C)n1nnnc1CN(Cc1ccco1)Cc1cc2cc3c(cc2[nH]c1=O)OCO3	?	–	–	–	0.0079µM	–
O=C(Cc1ccc(Cl)c(Cl)c1)OCCN1CCCC1	–	·	–	–	–	–
Cc1[nH]nc2c1-c1nc3ccccc3nc1C(C)(C)C2	13µM	–	–	–	–	–
CN1[C@@H]2CC(OC(=O)[C@H](CO)c3ccccc3)C[C@@H]1[C@H]1O[C@H]12 (stereo not given in full)	–	·	–	–	–	?
O=C(Nc1ccc(N2CCOCC2)c(Cl)c1)c1ccco1	–	–	13µM	–	–	–
Cc1ccc(C(=O)Nc2nc3ccc(S(C)(=O)=O)cc3s2)s1	–	–	3.16µM	–	–	–
C=CCn1c(SCC(=O)Nc2ccc(NC(=O)c3ccco3)c(OC)c2)nnc1-c1ccncc1	–	–	–	–	–	12.6µM
Nc1ccc(-c2nc3ccccc3[nH]2)cc1	·	·	15.8µM	–	–	–
SMILES	ERK AVP block	PK Bst	Luciferase inh	Hsp90 Hop PPI	15-hLO inh	Tau filament bind
O=C(c1cc2ccccc2o1)N1CCN(c2ccccc2Cl)CC1	–	–	–	–	–	–
Cc1cc(C)n2c(SC/C(O)=C(\C#N)c3nc4ccccc4[nH]3)nnc2n1	–	–	–	–	–	10µM
Cc1ccc2c(c1)N(CC(=O)NCCN1CCOCC1)C(=O)CO2	·	·	–	–	–	–
O=C(Nc1ccccn1)c1ccc(NC(=O)c2ccco2)cc1	–	–	25.1µM	?	–	–
FC(F)C(F)(F)C1=CC(c2cccs2)=NCCN1	–	–	–	–	–	16µM
Cc1cc(C(=O)Nc2sc3c(c2C#N)CCCC3)no1	–	?	13µM	–	–	–
Cc1ccc(-c2noc(-c3ccccc3C(=O)N3CCCC3)n2)cc1	–	·	–	–	–	–
CCOc1cc(NC(=O)c2ccco2)c(OCC)cc1NC(=O)COc1ccccc1C	–	–	–	–	–	–
N[C@@H](C(=O)O)[C@@H]1C[C@H]1C(=O)O	·	·	–	–	·	–
Clc1ccccc1-c1ccc(/C=N/n2cnnc2)o1	?	·	–	–	–	–
CS(=O)(=O)N1CCC2(CC1)CN(c1ccc(-c3ccccc3)cc1)C2	–	·	–[11.4 µM]	–	–	–
O=C1NC(=O)[C@@H]2C3c4ccccc4C=CN3[C@H](C(=O)c3cccs3)[C@H]12 (stereo not given in full)	–	6.2	25µM	–	–	–
Cc1ccc(-n2c(C)cc(C(=O)COC(=O)c3c(C)noc3C)c2C)cc1	–	–	25µM	–	–	–
COc1cc(NC(=O)c2ccc3c(c2)OCO3)ccc1NC(=O)C(C)C	–	7.1	?	–	–	–
CON	–	·	·	·	–	·
CCCCOC(=O)c1ccc(NC(=O)c2cnccn2)cc1	–	–	–	–	–	25.1µM
Cc1cc(C(=O)OCC(=O)N2CCN(c3ccccc3)CC2)c2ccccc2n1	?	–	–	–	–	12.6µM
Nc1ncnc2c1c(-c1ccc(Oc3ccccc3)cc1)cn2C1CCCC1	7.94µM	·	–	?	–	–
Cc1ccccc1-c1noc(-c2ccccc2C(=O)N2CCCC2)n1	–	–	–	–	–	–
CCN1CCN(C(=O)Nc2ccc(Cc3ccc(NC(=O)N4CCN(CC)CC4)cc3)cc2)CC1	–	·	13µM	–	–	–
CC(C)c1ccc2oc(-c3ccc(N)cc3)nc2c1	–	·	1.26µM	–[11 µM]	–[11.4 µM]	?
COc1cccc(C(=O)Nc2ccc(NC(=O)C(C)(C)C)cn2)c1	–	3.7	4µM	–	–	–
COC(=O)CS	–	·	·	–	–	–
O=C(Nc1ccc2nsnc2c1)c1ccc2c(c1)OCO2	–	·	3.2µM	–	–	–
CCCn1c(-c2ccc(F)cc2)nc2c(NCCN(C)C)nc(C)nc21	–	·	·	–	–	–
SMILES	ERK AVP block	PK Bst	Luciferase inh	Hsp90 Hop PPI	15-hLO inh	Tau filament bind
CCNc1ncc2nc(-c3ccc(OC)cc3)c(=O)n(CCC#N)c2n1	–	·	–[11.4 µM]	–	–	–
CSc1ccc(CNc2ccccn2)cc1	–	·	15.8µM	–	–	–
Cc1ccc2oc(-c3ccc(NC(=O)CC(C)C)cc3)nc2c1	?	·	?	–	–	–
Clc1ccc(-n2ncc3c(NCC4CCCO4)ncnc32)cc1 (stereo not given)	·	·	5µM	–	–	–
Cc1ccccc1-c1noc(-c2ccc(O)cc2)n1	–	·	20µM	–[11 µM]	–[11.4 µM]	?
Clc1ccc(Cl)c(-c2nn3c(COc4ccccc4)nnc3s2)c1	–	–	–	–	10µM	–
CCOc1ccc(NC(=O)c2cccc3c2C(=O)N(Cc2cccnc2)C3)cc1	–	4.2	4µM	–	–	–
O=S(=O)(O)[C@@H](c1ccccc1)[C@@H](O)c1ccccc1	–[11.5 µM]	·	–[11.4 µM]	–[11 µM]	–[11.4 µM]	–[11.4 µM]
CC(=O)[C@@]1(O)Cc2c(O)c3c(c(O)c2[C@H](O[C@H]2C[C@H](N)[C@H](O)[C@H](C)O2)C1)C(=O)c1ccccc1C3=O	?	·	–	?	?	1.58µM
O=C(c1csnn1)N1CCC2(CCCN(c3ncccn3)C2)CC1	–	·	–[11.4 µM]	–	–	–
NCCCNCCCCNCCCN	–	·	–	–	–	?
Cc1cccc2cccnc12	–	·	·	–	–	–
